{
  "source": "the supplement of paper PMC8728848",
  "binders": {"B1": {"name": "DrGal3 (Danio rerio) (protein)", "chain": "MDLSDALDAPPQQNNQQAGGPVWPGQPANPVWPGQPANPTWPGQPNQPAWPGQPNQQWPGQPGQPTAPGWPGPAPQTGPYGAPGQAPQVLTVPLDFPLQNGAYNKMLITINGEVKPNAKQFTVNLRRGNDIAFHINPRFSEGGKPVIVRNSMIGNNWGREERELPSFPFVPGKPFEMKILITDTEYKVAVNKSHLLEFKHRVFELNQITGLSIYNDVTLSTVNVETLQ"}},
  "assay_in_all_cases": "glycan array binding signal (z-score within array); higher = stronger binding",
  "conditions_in_all_cases": "glycan notation: IUPAC condensed, linker removed",
  "key": {"[1]": {"target": "Fuc(a1-2)Gal(b1-3)GalNAc(a1-3)[Fuc(a1-2)]Gal(b1-4)Glc", "outline": "(§1)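 Glycan array binding is given as a within-array Z-score, which can be read as non-binding when negative. The arrays, 3228 of them, came from the Consortium for Functional Glycomics database and were retained only where the protein sequence was available. Z-scores were averaged across arrays of the same protein sequence at different concentrations or buffers and across linkers.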"}, "[2]": {"target": "Fuc(a1-2)Gal(b1-3)GlcNAc(b1-3)[Fuc(a1-2)Gal(b1-3)GlcNAc(b1-6)]GalNAc", "outline": "as §1"}, "[3]": {"target": "Fuc(a1-2)Gal(b1-4)Fuc(a1-3)]GlcNAc(b1-2)Man(a1-3)[Fuc(a1-2)Gal(b1-4)[Fuc(a1-3)]GlcNAc(b1-2)Man(a1-6)]Man(b1-4)GlcNAc(b1-4)GlcNAc", "outline": "as §1"}, "[4]": {"target": "Fuc(a1-2)Gal(b1-4)GlcNAc(b1-2)Man(a1-3)[Fuc(a1-2)Gal(b1-4)GlcNAc(b1-2)Man(a1-6)]Man(b1-4)GlcNAc(b1-4)GlcNAc", "outline": "as §1"}, "[5]": {"target": "Fuc(a1-2)Gal(b1-4)GlcNAc(b1-2)Man(a1-3)[Fuc(a1-2)Gal(b1-4)GlcNAc(b1-2)Man(a1-6)]Man(b1-4)GlcNAc(b1-4)[Fuc(a1-6)]GlcNAc", "outline": "as §1"}, "[6]": {"target": "Fuc(a1-2)Gal(b1-4)GlcNAc(b1-3)Gal(b1-4)GlcNAc(b1-2)Man(a1-3)[Fuc(a1-2)Gal(b1-4)GlcNAc(b1-3)Gal(b1-4)GlcNAc(b1-2)Man(a1-6)]Man(b1-4)GlcNAc(b1-4)GlcNAc", "outline": "as §1"}, "[7]": {"target": "Fuc(a1-2)Gal(b1-4)GlcNAc(b1-6)GalNAc", "outline": "as §1"}, "[8]": {"target": "Fuc(a1-2)[Gal(a1-4)]Gal(b1-4)GlcNAc", "outline": "as §1"}, "[9]": {"target": "Fuc(a1-2)[GalNAc(a1-3)]Gal(b1-3)GlcNAc", "outline": "as §1"}, "[10]": {"target": "Fuc(a1-2)[GalNAc(a1-3)]Gal(b1-4)[Fuc(a1-3)]GlcNAc", "outline": "as §1"}, "[11]": {"target": "Fuc(a1-2)[GalNAc(a1-4)]Gal(b1-4)GlcNAc", "outline": "as §1"}, "Fuc(b1-3)GlcNAc": {"target": "Fuc(b1-3)GlcNAc", "outline": "as §1"}, "[12]": {"target": "Gal(a1-3)Gal(b1-3)GlcNAc(b1-3)GalNAc", "outline": "as §1"}, "Gal(a1-3)Gal(b1-4)Glc": {"target": "Gal(a1-3)Gal(b1-4)Glc", "outline": "as §1"}, "Gal(a1-3)GalNAc": {"target": "Gal(a1-3)GalNAc", "outline": "as §1"}, "Gal(b1-3)GalNAc(b1-3)Gal": {"target": "Gal(b1-3)GalNAc(b1-3)Gal", "outline": "as §1"}, "[13]": {"target": "Gal(b1-3)[Fuc(a1-4)]GlcNAc(b1-6)GalNAc", "outline": "as §1"}, "[14]": {"target": "Gal(b1-3)[GlcNAc(b1-6)]GalNAc", "outline": "as §1"}, "Gal(b1-4)GlcNAc": {"target": "Gal(b1-4)GlcNAc", "outline": "as §1"}, "[15]": {"target": "Gal(b1-4)GlcNAc(b1-2)Man(a1-3)[Gal(b1-4)GlcNAc(b1-2)Man(a1-6)][Gal(b1-4)GlcNAc(b1-4)]Man(b1-4)GlcNAc(b1-4)[Fuc(a1-6)]GlcNAc", "outline": "as §1"}, "[16]": {"target": "Gal(b1-4)GlcNAc(b1-3)Gal(b1-4)GlcNAc(b1-3)Gal(b1-4)GlcNAc(b1-2)Man(a1-3)[Gal(b1-4)GlcNAc(b1-3)Gal(b1-4)GlcNAc(b1-3)Gal(b1-4)GlcNAc(b1-2)Man(a1-6)]Man(b1-4)GlcNAc(b1-4)[Fuc(a1-6)]GlcNAc", "outline": "as §1"}, "[17]": {"target": "Gal(b1-4)GlcNAc(b1-3)Gal(b1-4)GlcNAc(b1-3)Gal(b1-4)GlcNAc(b1-3)Gal(b1-4)GlcNAc(b1-2)Man(a1-3)[Gal(b1-4)GlcNAc(b1-3)Gal(b1-4)GlcNAc(b1-3)Gal(b1-4)GlcNAc(b1-3)Gal(b1-4)GlcNAc(b1-2)Man(a1-6)]Man(b1-4)GlcNAc(b1-4)GlcNAc", "outline": "as §1"}, "[18]": {"target": "Gal(b1-4)GlcNAc(b1-3)Gal(b1-4)GlcNAc(b1-3)Gal(b1-4)GlcNAc(b1-3)Gal(b1-4)GlcNAc(b1-2)Man(a1-3)[Gal(b1-4)GlcNAc(b1-3)Gal(b1-4)GlcNAc(b1-3)Gal(b1-4)GlcNAc(b1-3)Gal(b1-4)GlcNAc(b1-2)Man(a1-6)]Man(b1-4)GlcNAc(b1-4)[Fuc(a1-6)]GlcNAc", "outline": "as §1"}, "[19]": {"target": "Gal(b1-4)GlcNAc(b1-3)Gal(b1-4)GlcNAc(b1-3)Gal(b1-4)GlcNAc(b1-3)Gal(b1-4)GlcNAc(b1-2)[Gal(b1-4)GlcNAc(b1-3)Gal(b1-4)GlcNAc(b1-3)Gal(b1-4)GlcNAc(b1-3)Gal(b1-4)GlcNAc(b1-6)]Man(a1-6)[Gal(b1-4)GlcNAc(b1-3)Gal(b1-4)GlcNAc(b1-3)Gal(b1-4)GlcNAc(b1-3)Gal(b1-4)GlcNAc(b1-2)Man(a1-3)]Man(b1-4)GlcNAc(b1-4)[Fuc(a1-6)]GlcNAc", "outline": "as §1"}, "[20]": {"target": "Gal(b1-4)GlcNAc(b1-3)Gal(b1-4)GlcNAc(b1-3)Gal(b1-4)GlcNAc(b1-3)Gal(b1-4)GlcNAc(b1-3)Gal(b1-4)GlcNAc(b1-2)Man(a1-3)[Gal(b1-4)GlcNAc(b1-3)Gal(b1-4)GlcNAc(b1-3)Gal(b1-4)GlcNAc(b1-3)Gal(b1-4)GlcNAc(b1-3)Gal(b1-4)GlcNAc(b1-2)Man(a1-6)]Man(b1-4)GlcNAc(b1-4)GlcNAc", "outline": "as §1"}},
  "note": "This is one part of a sample in which the strongest signals are shown more often than they occur.",
  "data": [
    {"binder": "B1", "values": [
      {"measurement": "glycan array binding signal (z-score)", "setting": "[1]", "value": -0.254},
      {"measurement": "glycan array binding signal (z-score)", "setting": "[2]", "value": -0.164},
      {"measurement": "glycan array binding signal (z-score)", "setting": "[3]", "value": -0.125},
      {"measurement": "glycan array binding signal (z-score)", "setting": "[4]", "value": -0.218},
      {"measurement": "glycan array binding signal (z-score)", "setting": "[5]", "value": -0.209},
      {"measurement": "glycan array binding signal (z-score)", "setting": "[6]", "value": 1.52},
      {"measurement": "glycan array binding signal (z-score)", "setting": "[7]", "value": -0.25},
      {"measurement": "glycan array binding signal (z-score)", "setting": "[8]", "value": -0.087},
      {"measurement": "glycan array binding signal (z-score)", "setting": "[9]", "value": -0.212},
      {"measurement": "glycan array binding signal (z-score)", "setting": "[10]", "value": -0.206},
      {"measurement": "glycan array binding signal (z-score)", "setting": "[11]", "value": -0.233},
      {"measurement": "glycan array binding signal (z-score)", "setting": "Fuc(b1-3)GlcNAc", "value": -0.277},
      {"measurement": "glycan array binding signal (z-score)", "setting": "[12]", "value": -0.287},
      {"measurement": "glycan array binding signal (z-score)", "setting": "Gal(a1-3)Gal(b1-4)Glc", "value": -0.233},
      {"measurement": "glycan array binding signal (z-score)", "setting": "Gal(a1-3)GalNAc", "value": -0.007},
      {"measurement": "glycan array binding signal (z-score)", "setting": "Gal(b1-3)GalNAc(b1-3)Gal", "value": -0.183},
      {"measurement": "glycan array binding signal (z-score)", "setting": "[13]", "value": -0.208},
      {"measurement": "glycan array binding signal (z-score)", "setting": "[14]", "value": -0.231},
      {"measurement": "glycan array binding signal (z-score)", "setting": "Gal(b1-4)GlcNAc", "value": -0.237},
      {"measurement": "glycan array binding signal (z-score)", "setting": "[15]", "value": -0.247},
      {"measurement": "glycan array binding signal (z-score)", "setting": "[16]", "value": 4.37},
      {"measurement": "glycan array binding signal (z-score)", "setting": "[17]", "value": 4.2},
      {"measurement": "glycan array binding signal (z-score)", "setting": "[18]", "value": 5.59},
      {"measurement": "glycan array binding signal (z-score)", "setting": "[19]", "value": 4.6},
      {"measurement": "glycan array binding signal (z-score)", "setting": "[20]", "value": 6.65}
    ]}
  ]
}
